This is an account of results in ChEMBL document CHEMBL3988442, “University of Dundee, Small-Polar-MMV Screening Library” (2021).

For some assays here: Measured potencies and affinities stand elsewhere.

Set-up in all cases: scale not given: direction of the effect not stated beside the values
In experiment [1] the target is Protein translocase subunit SecA (Escherichia coli (strain K12)) (UniProt P10408). The experiment is described as follows: Assay to Identify E. coli SecA ATPase Inhibitors. In kind it is functional. Particulars: 30 µM.
The target of experiment [2] is T1, Ubiquitin-activating enzyme e1, putative (Leishmania donovani (strain BPK282A1)) (UniProt E9BSI1).
T1 sequence (whole entry): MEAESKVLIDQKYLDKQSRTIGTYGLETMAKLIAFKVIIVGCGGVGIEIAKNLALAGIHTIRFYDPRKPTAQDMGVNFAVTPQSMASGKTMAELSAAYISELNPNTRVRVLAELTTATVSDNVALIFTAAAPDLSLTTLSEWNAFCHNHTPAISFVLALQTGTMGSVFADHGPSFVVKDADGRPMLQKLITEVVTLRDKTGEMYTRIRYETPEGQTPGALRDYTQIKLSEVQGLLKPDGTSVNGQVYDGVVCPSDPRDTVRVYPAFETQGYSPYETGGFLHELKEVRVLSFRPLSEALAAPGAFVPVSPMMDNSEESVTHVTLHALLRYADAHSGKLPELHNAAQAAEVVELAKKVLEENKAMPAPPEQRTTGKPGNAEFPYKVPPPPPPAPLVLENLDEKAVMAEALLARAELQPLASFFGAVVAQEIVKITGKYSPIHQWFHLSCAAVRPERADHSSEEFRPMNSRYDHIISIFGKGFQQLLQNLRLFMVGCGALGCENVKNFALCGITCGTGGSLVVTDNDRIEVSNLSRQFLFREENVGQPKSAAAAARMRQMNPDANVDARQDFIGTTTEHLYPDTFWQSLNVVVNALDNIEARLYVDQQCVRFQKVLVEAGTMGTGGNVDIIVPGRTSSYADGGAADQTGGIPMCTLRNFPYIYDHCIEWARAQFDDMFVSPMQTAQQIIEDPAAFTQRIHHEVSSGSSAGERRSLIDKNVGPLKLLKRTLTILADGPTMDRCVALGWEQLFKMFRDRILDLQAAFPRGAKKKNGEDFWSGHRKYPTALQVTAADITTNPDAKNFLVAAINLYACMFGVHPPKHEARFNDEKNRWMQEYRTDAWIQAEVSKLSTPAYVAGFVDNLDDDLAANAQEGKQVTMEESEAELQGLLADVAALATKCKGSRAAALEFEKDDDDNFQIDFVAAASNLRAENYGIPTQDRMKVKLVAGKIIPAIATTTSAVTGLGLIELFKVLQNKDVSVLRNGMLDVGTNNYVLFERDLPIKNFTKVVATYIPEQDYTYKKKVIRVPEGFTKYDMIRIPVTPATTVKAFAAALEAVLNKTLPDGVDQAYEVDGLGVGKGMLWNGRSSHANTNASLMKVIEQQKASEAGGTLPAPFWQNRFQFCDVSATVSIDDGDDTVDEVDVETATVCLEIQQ
The experiment is described as follows: Leishmania donovani Ubiquitin Activating Enzyme (LdE1). The class given is functional. The following applies: 30 µM.

The target in experiment [3] is T2, Aspartate--tRNA(Asp/Asn) ligase (Mycobacterium tuberculosis (strain ATCC 25618 / H37Rv)) (UniProt P9WFW3). Also: in the data most compounds retested in dose-response had high values.
T2 sequence (whole entry): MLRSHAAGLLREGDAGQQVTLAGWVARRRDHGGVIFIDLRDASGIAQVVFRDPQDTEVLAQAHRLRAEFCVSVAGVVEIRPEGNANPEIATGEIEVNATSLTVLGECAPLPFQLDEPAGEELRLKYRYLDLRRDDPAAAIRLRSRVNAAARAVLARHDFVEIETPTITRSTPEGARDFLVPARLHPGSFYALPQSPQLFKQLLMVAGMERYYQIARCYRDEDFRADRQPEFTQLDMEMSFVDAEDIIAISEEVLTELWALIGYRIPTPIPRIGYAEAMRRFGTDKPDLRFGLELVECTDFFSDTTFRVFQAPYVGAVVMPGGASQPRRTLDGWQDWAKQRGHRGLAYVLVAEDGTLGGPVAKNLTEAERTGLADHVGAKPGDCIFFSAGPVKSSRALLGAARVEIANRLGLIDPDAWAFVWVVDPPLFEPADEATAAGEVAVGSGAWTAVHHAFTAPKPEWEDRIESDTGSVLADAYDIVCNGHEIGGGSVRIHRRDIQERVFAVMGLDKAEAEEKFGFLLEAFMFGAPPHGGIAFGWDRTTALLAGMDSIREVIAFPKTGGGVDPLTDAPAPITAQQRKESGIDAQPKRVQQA
Kind of experiment: Assay for Asp RNA synthetase-1 from Mycobacterium tuberculosis. The class given is functional. Particulars: 30 µM.

For experiment [4], the target named is AMP-activated protein kinase, AMPK (Homo sapiens) (UniProt P54646+O43741+P54619+Q9UGJ0+Q9Y478+Q13131+Q9UGI9). The experiment is described as follows: AMP-dependent Kinase enzyme assay. An in vitro enzyme assay that detects ADP turnover that is directly proportional to AMPK activity. This uses naive AMPK that is activated during the assay with MK-8722. Particulars: 30 µM. The class given is functional.

Experiment [5] deals with Sialic acid-binding Ig-like lectin 9 (Homo sapiens) (UniProt Q9Y336). The experiment is described as follows: Hs-Siglec9 ALPHAscreen SOP 20170721. The following applies: 10 µM.
Another experiment relates to Trypanosoma cruzi. Kind of experiment: Trypanosoma cruzi phosphomannomutase and mannose-1-phosphate guanylyltransferase assay. The class given is functional. Particulars: 10 µM.
The target of experiment [6] is T3, Arginase-2, mitochondrial (Homo sapiens) (UniProt P78540).
T3 sequence (whole entry): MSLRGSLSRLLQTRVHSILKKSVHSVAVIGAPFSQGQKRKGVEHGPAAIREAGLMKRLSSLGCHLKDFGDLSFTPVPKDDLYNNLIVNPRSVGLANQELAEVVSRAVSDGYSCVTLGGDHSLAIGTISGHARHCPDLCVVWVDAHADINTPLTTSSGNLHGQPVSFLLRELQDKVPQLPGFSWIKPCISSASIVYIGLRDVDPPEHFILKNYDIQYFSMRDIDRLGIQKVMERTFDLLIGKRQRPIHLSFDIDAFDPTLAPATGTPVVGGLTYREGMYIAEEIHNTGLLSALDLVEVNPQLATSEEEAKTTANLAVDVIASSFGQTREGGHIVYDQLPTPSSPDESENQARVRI
Kind of experiment: in vitro enzyme assay to detect the production of urea directly proportional to the activity of Arginase II. Also: in the data most compounds retested in dose-response had high values. In kind it is functional. The following applies: 33.3 µM.

The target of experiment [7] is T4, Proteasome subunit beta (Trypanosoma cruzi) (UniProt O96673).
T4 sequence (whole entry): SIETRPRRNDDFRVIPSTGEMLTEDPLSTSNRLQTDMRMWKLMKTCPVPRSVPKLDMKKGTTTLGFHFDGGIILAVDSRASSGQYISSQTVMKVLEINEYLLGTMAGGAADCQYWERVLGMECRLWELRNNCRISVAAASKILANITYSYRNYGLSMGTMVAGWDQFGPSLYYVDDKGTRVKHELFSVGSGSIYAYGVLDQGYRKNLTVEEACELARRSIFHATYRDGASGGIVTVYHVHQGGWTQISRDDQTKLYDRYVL
Kind of experiment: Trypanosoma cruzi proteasome chymotrypsin-like activity (TcProtChymo) assay. Also: in the data most compounds retested in dose-response had high values. Particulars: 9.37 µM. The class given is functional.

Another experiment is filed under the species Homo sapiens. Kind of experiment: To identify inhibition of the IFN signalling (Jak-Stat) pathway via expression of an eGFP reporter gene under the control of an IFN-stimulated response element (ISRE) containing MxA promoter. The class given is functional. The following applies: 30 µM. On the technique in general: A reporter such as luciferase makes a cellular process visible.

In experiment [8] the target is Shiga toxin 2 (Escherichia coli O157:H7) (UniProt P09385+P09386). The experiment is described as follows: E. coli 0.157:H7 Shiga Toxin SOP - stx2 screening assay. The class given is functional. The following applies: 30 µM.
In experiment [9] the target is T5, Tyrosyl-tRNA synthetase, putative (Trypanosoma cruzi (strain CL Brener)) (UniProt Q4DSP6).
T5 sequence (whole entry): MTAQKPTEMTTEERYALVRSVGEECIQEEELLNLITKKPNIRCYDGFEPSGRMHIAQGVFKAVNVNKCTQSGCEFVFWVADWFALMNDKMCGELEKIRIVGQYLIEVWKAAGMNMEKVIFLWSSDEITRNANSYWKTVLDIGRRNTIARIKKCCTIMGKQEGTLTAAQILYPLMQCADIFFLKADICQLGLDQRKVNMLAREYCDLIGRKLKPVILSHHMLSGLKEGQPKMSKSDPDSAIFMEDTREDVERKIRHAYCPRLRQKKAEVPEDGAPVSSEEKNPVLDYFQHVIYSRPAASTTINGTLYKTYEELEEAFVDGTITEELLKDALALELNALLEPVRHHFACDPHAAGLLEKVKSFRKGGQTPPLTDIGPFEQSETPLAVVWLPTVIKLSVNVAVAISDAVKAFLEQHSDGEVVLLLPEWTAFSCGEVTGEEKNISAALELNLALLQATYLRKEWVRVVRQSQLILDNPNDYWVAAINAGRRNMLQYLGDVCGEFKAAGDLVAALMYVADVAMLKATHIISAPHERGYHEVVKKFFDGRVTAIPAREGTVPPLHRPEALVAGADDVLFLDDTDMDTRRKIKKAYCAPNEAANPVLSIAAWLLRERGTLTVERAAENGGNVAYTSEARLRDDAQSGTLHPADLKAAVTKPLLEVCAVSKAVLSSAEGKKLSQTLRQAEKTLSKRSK
The experiment is described as follows: Trypanosoma cruzi tyrosyl tRNA synthetase (TcYRS) _High Tyrosine SOP. Also: in the data most compounds retested in dose-response had high values. The class given is functional. The following applies: 30 µM.

The target of experiment [10] is T5, Tyrosyl-tRNA synthetase, putative (Trypanosoma cruzi (strain CL Brener)). Kind of experiment: Trypanosoma cruzi tyrosyl tRNA synthetase (TcYRS) SOP. Particulars: 30 µM. In kind it is functional.
Experiment [11] addresses Chromo domain-containing protein 1 (Saccharomyces cerevisiae (strain ATCC 204508 / S288c) (Baker's yeast)) (UniProt P32657). The experiment is described as follows: ScCHD-1 Enzyme Inhibition Assay. Also: in the data most compounds retested in dose-response had high values. The class given is functional. Particulars: 30 µM.

Sialic acid-binding Ig-like lectin 9 (Homo sapiens), sequence (Q9Y336 whole entry): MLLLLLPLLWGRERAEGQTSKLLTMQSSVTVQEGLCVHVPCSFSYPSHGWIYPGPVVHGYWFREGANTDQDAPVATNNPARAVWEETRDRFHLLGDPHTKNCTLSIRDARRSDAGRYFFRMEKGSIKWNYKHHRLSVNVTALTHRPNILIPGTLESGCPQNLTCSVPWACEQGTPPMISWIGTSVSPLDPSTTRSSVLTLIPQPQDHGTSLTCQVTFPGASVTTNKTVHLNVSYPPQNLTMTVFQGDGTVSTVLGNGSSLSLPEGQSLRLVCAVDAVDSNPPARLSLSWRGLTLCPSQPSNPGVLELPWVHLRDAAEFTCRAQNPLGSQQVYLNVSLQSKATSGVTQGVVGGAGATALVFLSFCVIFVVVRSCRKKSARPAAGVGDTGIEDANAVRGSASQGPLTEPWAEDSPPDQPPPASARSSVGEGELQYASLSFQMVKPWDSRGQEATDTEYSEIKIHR
Protein translocase subunit SecA (Escherichia coli (strain K12)), sequence (P10408 whole entry): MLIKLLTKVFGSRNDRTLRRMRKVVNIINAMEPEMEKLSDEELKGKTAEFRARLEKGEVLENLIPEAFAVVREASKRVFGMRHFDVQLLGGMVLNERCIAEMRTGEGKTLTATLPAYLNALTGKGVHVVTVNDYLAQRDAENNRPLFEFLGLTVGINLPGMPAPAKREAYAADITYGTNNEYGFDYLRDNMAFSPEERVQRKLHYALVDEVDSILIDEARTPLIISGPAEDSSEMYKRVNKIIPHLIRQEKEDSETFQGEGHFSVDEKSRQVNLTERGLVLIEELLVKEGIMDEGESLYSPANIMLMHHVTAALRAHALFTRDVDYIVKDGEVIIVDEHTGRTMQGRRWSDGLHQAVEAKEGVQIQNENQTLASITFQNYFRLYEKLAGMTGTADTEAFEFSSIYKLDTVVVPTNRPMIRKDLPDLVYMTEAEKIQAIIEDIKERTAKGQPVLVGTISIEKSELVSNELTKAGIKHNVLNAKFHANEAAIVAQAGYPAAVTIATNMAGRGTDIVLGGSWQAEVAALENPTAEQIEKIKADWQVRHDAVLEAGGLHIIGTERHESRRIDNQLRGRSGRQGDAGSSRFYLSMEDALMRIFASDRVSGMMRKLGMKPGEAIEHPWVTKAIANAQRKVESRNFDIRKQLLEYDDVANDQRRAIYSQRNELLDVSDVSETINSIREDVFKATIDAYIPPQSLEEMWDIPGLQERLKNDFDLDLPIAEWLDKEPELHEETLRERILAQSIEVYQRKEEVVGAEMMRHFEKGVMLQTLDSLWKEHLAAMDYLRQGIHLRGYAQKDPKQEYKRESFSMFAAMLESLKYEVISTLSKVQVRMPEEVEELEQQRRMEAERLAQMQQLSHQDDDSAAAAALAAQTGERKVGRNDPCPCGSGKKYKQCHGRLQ
Chromo domain-containing protein 1 (Saccharomyces cerevisiae (strain ATCC 204508 / S288c) (Baker's yeast)), sequence (P32657 whole entry, the tested form may be a part): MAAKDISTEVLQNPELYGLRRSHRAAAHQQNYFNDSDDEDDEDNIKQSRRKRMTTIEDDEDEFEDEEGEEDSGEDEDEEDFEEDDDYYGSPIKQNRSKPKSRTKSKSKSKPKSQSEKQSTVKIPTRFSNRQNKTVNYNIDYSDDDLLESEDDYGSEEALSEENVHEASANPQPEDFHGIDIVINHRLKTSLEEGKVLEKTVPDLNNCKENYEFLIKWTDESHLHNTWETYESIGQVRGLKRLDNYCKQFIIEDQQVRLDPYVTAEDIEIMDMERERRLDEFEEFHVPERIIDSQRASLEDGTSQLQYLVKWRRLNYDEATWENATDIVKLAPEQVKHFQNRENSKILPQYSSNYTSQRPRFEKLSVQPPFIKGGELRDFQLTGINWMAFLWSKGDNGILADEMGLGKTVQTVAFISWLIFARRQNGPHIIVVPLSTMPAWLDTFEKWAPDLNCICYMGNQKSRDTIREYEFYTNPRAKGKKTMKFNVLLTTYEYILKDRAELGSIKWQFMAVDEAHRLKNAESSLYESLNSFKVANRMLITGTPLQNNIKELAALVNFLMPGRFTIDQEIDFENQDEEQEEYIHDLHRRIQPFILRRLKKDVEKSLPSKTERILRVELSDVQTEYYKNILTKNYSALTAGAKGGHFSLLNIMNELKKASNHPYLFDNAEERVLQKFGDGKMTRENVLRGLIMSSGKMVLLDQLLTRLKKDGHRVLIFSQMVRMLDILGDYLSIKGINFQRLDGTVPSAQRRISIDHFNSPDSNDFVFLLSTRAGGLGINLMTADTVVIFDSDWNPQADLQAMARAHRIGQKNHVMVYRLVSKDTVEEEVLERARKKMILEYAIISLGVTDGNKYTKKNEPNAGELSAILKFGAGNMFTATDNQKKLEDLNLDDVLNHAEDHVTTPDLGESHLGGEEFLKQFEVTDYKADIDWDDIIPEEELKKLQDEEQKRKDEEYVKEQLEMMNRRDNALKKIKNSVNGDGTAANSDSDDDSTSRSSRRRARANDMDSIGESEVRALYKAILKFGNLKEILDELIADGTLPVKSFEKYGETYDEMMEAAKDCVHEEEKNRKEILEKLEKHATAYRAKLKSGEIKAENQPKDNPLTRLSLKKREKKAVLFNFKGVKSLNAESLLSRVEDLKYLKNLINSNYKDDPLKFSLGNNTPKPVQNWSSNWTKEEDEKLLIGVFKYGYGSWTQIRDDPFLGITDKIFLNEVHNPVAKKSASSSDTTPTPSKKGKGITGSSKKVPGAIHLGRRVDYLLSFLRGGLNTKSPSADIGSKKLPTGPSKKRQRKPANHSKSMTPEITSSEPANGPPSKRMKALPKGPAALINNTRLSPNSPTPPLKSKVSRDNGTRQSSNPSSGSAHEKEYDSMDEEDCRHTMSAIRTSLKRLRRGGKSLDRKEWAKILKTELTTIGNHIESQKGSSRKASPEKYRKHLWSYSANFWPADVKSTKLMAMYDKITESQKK

Take `Cc1csc(CN2CCC[C@]3(C[C@H](Oc4ccccn4)CO3)C2)n1`: the Percent Effect in experiment [1] was 0.108%; in [2] it was 16.4%; in experiment [3], 2.42%; in experiment [4] it was -0.448%; in experiment [5] it was 1.76%; in the experiment on Trypanosoma cruzi, 3.57%. Also, the Percent Effect in [6] was 2.4%; in experiment [7], 3.85%; in the experiment filed under Homo sapiens, 21.9%; in [8], -19.3%; in [9], 3.12%; in [10], 21%. Moreover, in experiment [11], the Percent Effect was -4.03%.
On to `c1cncc(OC[C@@H]2CC[C@H]3[C@H](CCN3Cc3cccs3)O2)c1`, for which the Percent Effect was -2.2% in [1]; 5.33% in [2]; -2.1% in experiment [3]; 4.9% in experiment [4]; -3.46% in [5]; -2.56% with Trypanosoma cruzi. The Percent Effect in experiment [6] is 2.1%; in experiment [7], -0.969%; in the experiment filed under Homo sapiens, -0.872%; in experiment [8], -5.68%; in [9], 2.13%; in experiment [10], 8.97%. In experiment [11], the Percent Effect is 2.16%.
For `c1cncc(N2CCOCC3(CCCN(Cc4cccs4)C3)C2)c1` (stereo not given), the Percent Effect in [1] was -5.18%; in experiment [2], 13.5%; in [3], 2.95%; in [4] it was 5.95%; in experiment [5], -1.9%; in the experiment on Trypanosoma cruzi, -0.293%. For the same compound, the Percent Effect in experiment [6] amounted to 2.23%; in experiment [7] it was 10.3%; in the experiment filed under Homo sapiens, 4.59%; in experiment [8], 14.1%; in experiment [9], 8.65%; in [10], 15.4%. Also, in experiment [11], the Percent Effect was -1.37%.
Take `O=C1[C@H]2CN(Cc3cccs3)C[C@H]2CN1c1cncnc1`: the Percent Effect in [1] was -5.75%; in experiment [2], 2.6%; in experiment [3], -7.76%; in experiment [4] it was 1.57%; in experiment [5] it was 4.28%; in the experiment with Trypanosoma cruzi, -3.25%. In addition, the Percent Effect in experiment [6] was -8.28%; in [7] it was 9.65%; in the experiment listed under Homo sapiens, 7.38%; in experiment [8], -49.4%; in experiment [9], 2.15%; in experiment [10], 1.24%. Besides, the Percent Effect in [11] worked out at 1.9%.
In the case of `c1cncc(CN2CC[C@H]3O[C@@H](COCC4CC4)CC[C@H]32)c1`, the Percent Effect is -2.96% in experiment [1]; -2.67% in experiment [2]; -5.28% in experiment [3]; 10.2% in experiment [4]; 2.62% in experiment [5]; -0.591% in the experiment on Trypanosoma cruzi. Further, the Percent Effect is 7.23% in experiment [6]; -2.38% in experiment [7]; 8.64% in the experiment filed under Homo sapiens; -10.9% in experiment [8]; 4.25% in experiment [9]; 6.41% in experiment [10]. Moreover, in experiment [11], the Percent Effect amounted to 3.34%.
